Out of some 39,000 compounds screened, about 1,500 (3.8%) were called active. The list comes from a sample in which actives are over-represented; it also holds similar structures and randomly drawn compounds.

This assay concerns HSkMC (human skeletal muscle cells). As to the kind of experiment: cytotoxicity call (relative viability < 0.9). As to conditions: 10 µM.
As to `COc1cccc(S(=O)(=O)Nc2ccc3c(c2)[C@H]2C[C@@H](CC(=O)NCCc4ccccc4)O[C@@H](CO)[C@H]2O3)c1`, the cytotoxicity call is “inactive”. For the compound `CCS(=O)(=O)NCC[C@@H]1CC[C@@H](NC(=O)C2CCOCC2)[C@H](CO)O1`, the cytotoxicity call is “inactive”.

In the case of `O=C(C[C@@H]1C[C@@H]2c3cc(NC(=O)c4ccc5c(c4)OCO5)ccc3O[C@@H]2[C@H](CO)O1)NCc1ccc(Oc2ccccc2)cc1`, the cytotoxicity call is “active”. Then `COc1cc2nccc(Oc3ccc(NC(=O)C4(C(=O)Nc5ccc(F)cc5)CC4)cc3)c2cc1OC`, with “active”. Regarding `O=C([C@H]1[C@H](CO)[C@H]2Cn3c(cccc3=O)[C@H]2N1C(=O)C1CCCC1)N1CCOCC1`, the cytotoxicity call was “inactive”. `C[C@@H]1CN([C@H](C)CO)C(=O)c2cc(Br)cnc2O[C@H]1CN(C)Cc1ccc2c(c1)OCO2`: the cytotoxicity call was “inactive”. In the case of `C[C@@H]1CN([C@H](C)CO)C(=O)c2cc(NS(=O)(=O)c3ccc(Cl)cc3)ccc2O[C@@H](C)CCCCO[C@@H]1CN(C)Cc1ccc(C(=O)O)cc1`, the cytotoxicity call was “inactive”. Then `C[C@@H]1CCCCO[C@H](CN(C)C(=O)Nc2cccc3ccccc23)[C@@H](C)CN([C@H](C)CO)C(=O)c2cc(NC(=O)C3CCCCC3)ccc2O1`, with “inactive”; and `C[C@@H]1CCCCO[C@@H](CN(C)C)[C@@H](C)CN([C@H](C)CO)C(=O)c2cc(NC(=O)Nc3ccc(C(F)(F)F)cc3)ccc2O1`, with “inactive”.

As for `C=CCC[C@H](Cc1ccc(F)cc1)C(=O)OC[C@@H](Cc1c[nH]c2ccccc12)NC(=O)[C@@H](CC=C)CC(=O)N(CCO)Cc1ccccc1`, the cytotoxicity call was “inactive”. Then `C[C@@H]1CCCCO[C@@H](CN(C)Cc2ccc(Cl)c(Cl)c2)[C@H](C)CN([C@H](C)CO)C(=O)c2cc(NC(=O)Nc3ccc4c(c3)OCO4)ccc2O1`, with “inactive”; and `C[C@@H]1CN([C@H](C)CO)C(=O)Cc2cc(NC(=O)Nc3ccc(C(F)(F)F)cc3)ccc2O[C@H]1CN(C)Cc1ccc(C(F)(F)F)cc1`, with “active”; and `C[C@@H]1CCCCO[C@@H](CN(C)C(=O)C2CCCCC2)[C@@H](C)CN([C@H](C)CO)C(=O)c2cc(NC(=O)Nc3cccc4ccccc34)ccc2O1`, with “inactive”. Regarding `Cc1noc(C)c1S(=O)(=O)N(C)C[C@H]1Oc2ccc(NC(=O)Cc3cn(C)c4ccccc34)cc2CC(=O)N([C@H](C)CO)C[C@H]1C`, the cytotoxicity call is “inactive”. Take `CC(C)NC(=O)Nc1ccc2c(c1)CC(=O)N([C@@H](C)CO)C[C@@H](C)[C@H](CN(C)S(=O)(=O)c1ccc(Cl)cc1)O2`: the cytotoxicity call is “inactive”. Under `C[C@@H]1CN([C@@H](C)CO)C(=O)Cc2cc(NS(=O)(=O)c3ccc(Cl)cc3)ccc2O[C@@H]1CN(C)Cc1ccc(Oc2ccccc2)cc1` stands “active”; under `C[C@@H]1CN([C@H](C)CO)C(=O)Cc2cc(NC(=O)C3CCCCC3)ccc2O[C@H]1CN(C)C(=O)Nc1ccc(C(F)(F)F)cc1`, “inactive”; under `Cc1nc2cc(C)c(C)cc2s1`, “inactive”. Turning to `Cc1noc(C)c1NC(=O)Nc1cccc2c1O[C@@H](CN(C)S(C)(=O)=O)[C@H](C)CN([C@@H](C)CO)C2=O`, the cytotoxicity call was “inactive”. As for `C[C@@H]1CN([C@@H](C)CO)C(=O)Cc2cc(NC(=O)Nc3ccccc3)ccc2O[C@H]1CN(C)Cc1ccc(-c2ccccc2)cc1`, the cytotoxicity call was “inactive”. With `C[C@@H]1CN([C@H](C)CO)C(=O)c2cc(NC(=O)Nc3ccc4c(c3)OCO4)ccc2O[C@@H]1CN(C)Cc1ccc(C(=O)Nc2ccccc2N)cc1`, the cytotoxicity call is “inactive”. With `C[C@@H]1CN([C@@H](C)CO)C(=O)c2c(c3ccccc3n2C)-c2ccccc2CO[C@@H]1CN(C)Cc1cccc(C(F)(F)F)c1`, the cytotoxicity call is “active”. With `COc1ccc(-c2cnc3c(c2)C(=O)N([C@@H](C)CO)C[C@H](C)[C@H](CN(C)C(=O)Cc2ccccn2)O3)cc1`, the cytotoxicity call was “inactive”. For the compound `C[C@@H]1CN([C@H](C)CO)C(=O)c2cc(NC(=O)Nc3ccc4c(c3)OCO4)ccc2O[C@@H]1CN(C)Cc1ccc(Oc2ccccc2)cc1`, the cytotoxicity call was “active”.

For `C[C@@H]1CN([C@@H](C)CO)C(=O)Cc2cc(NC(=O)Nc3ccc(C(F)(F)F)cc3)ccc2O[C@H]1CN(C)Cc1ccccc1`, the cytotoxicity call was “inactive”. `C[C@@H]1CCCCO[C@@H](CN(C)Cc2ccccc2)[C@@H](C)CN([C@H](C)CO)C(=O)c2cc(NC(=O)Nc3cccc4ccccc34)ccc2O1`: the cytotoxicity call is “inactive”.

For the compound `COc1ccc(CN(C)C[C@@H]2OCCCC[C@@H](C)Oc3ccc(NC(=O)Nc4ccccc4)cc3C(=O)N([C@H](C)CO)C[C@@H]2C)cc1`, the cytotoxicity call is “inactive”.

Turning to `CC(=O)N[C@@H](Cc1ccccc1)C(=O)O`, the cytotoxicity call was “inactive”. Regarding `CC(=O)OC1CCC2(C)C(CCC3C2CCC2(C)C3CC3OC4(CCC(C)CO4)C(C)C32)C1` (centres undefined), the cytotoxicity call is “inactive”. Then `CC(=O)O[C@H]1CC(C)(C)C[C@H]2[C@]13CO[C@@]21CC[C@@H]2[C@@]4(C)CC[C@H](O[C@@H]5O[C@H](C(=O)O)[C@@H](O)[C@H](O[C@@H]6O[C@H](CO)[C@H](O)[C@H](O)[C@H]6O[C@@H]6O[C@@H](C)[C@H](O)[C@@H](O)[C@H]6O)[C@H]5O[C@@H]5O[C@H](CO)[C@@H](O)[C@H](O)[C@H]5O)C(C)(C)[C@@H]4CC[C@@]2(C)[C@]1(C)C[C@H]3O`, with “inactive”.

In the case of `C[C@@H](O)C#Cc1ccc2c(c1)O[C@@H](CN(C)C(=O)C1CCCCC1)[C@@H](C)CN([C@@H](C)CO)S2(=O)=O`, the cytotoxicity call was “inactive”. Consider `COc1ccc(S(=O)(=O)N(C)C[C@@H]2Oc3ccc(NC(=O)Cc4ccccc4)cc3C(=O)N([C@@H](C)CO)C[C@@H]2C)cc1`, for which the cytotoxicity call is “inactive”. On to `C[C@@H]1CN([C@@H](C)CO)C(=O)c2cccc(NC(=O)CCCCCC(=O)Nc3ccccc3N)c2O[C@H]1CN(C)Cc1ccc(-c2ccccc2)cc1`, for which the cytotoxicity call is “inactive”.

As to `COc1ccc(NC(=O)Nc2ccc3c(c2)C(=O)N([C@H](C)CO)C[C@H](C)[C@@H](CN(C)Cc2ccc4c(c2)OCO4)OCCCC[C@H](C)O3)cc1`, the cytotoxicity call is “inactive”. As to `O=C(Nc1ccc(-c2nc3ccc(NC(=O)c4ccc(NC(=O)c5cccc6ccccc56)cc4)cc3[nH]2)cc1)c1ccc(NC(=O)c2cccc3ccccc23)cc1`, the cytotoxicity call was “inactive”.

Regarding `C[C@@H]1CN([C@@H](C)CO)S(=O)(=O)c2ccc(C#CCC3CCCC3)cc2O[C@@H]1CN(C)C(=O)c1cnccn1`, the cytotoxicity call was “inactive”. Then `O=C(C[C@H]1CC[C@@H]2[C@H](COC[C@H](O)CN2Cc2ccccc2F)O1)N[C@H]1CCN(Cc2ccccc2)C1`, with “inactive”. With `O=C(C[C@@H]1CC=CCC[C@@H](Cc2ccc(F)cc2)C(=O)OC[C@@H](Cc2c[nH]c3ccccc23)NC1=O)N[C@H](CO)Cc1ccccc1`, the cytotoxicity call was “active”.

Take `C[C@@H]1CN([C@@H](C)CO)C(=O)c2cc(NC(=O)Nc3ccc4c(c3)OCO4)ccc2O[C@H]1CN(C)Cc1ccc(Oc2ccccc2)cc1`: the cytotoxicity call was “inactive”.
